The term inhibition denotes the change of the read-out against control, counted positive when it falls.

About 160 (0.055%) of roughly 290,000 compounds were called active. For the sample, actives were picked, then their nearest neighbours and some compounds at random. Values without a mark were called inactive. Cut-off read from the data, not from the text of the source: active = inhibition above about 50%; inactive = the rest.

The target in the test is Tyrosine-protein phosphatase non-receptor type 22 (Homo sapiens) (UniProt Q9Y2R2). Put plainly: inhibitors of LYP phosphatase, biochemical, fluorescence intensity, uHTS (AID 1779).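 Note: plate controls were vehicle with enzyme for no effect and no enzyme for full effect.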 The conditions noted are these: recombinant LYP phosphatase, at 11.5 µM, stronger effect = higher value.
Chain of Tyrosine-protein phosphatase non-receptor type 22 (Homo sapiens) (Q9Y2R2 whole entry, looked up): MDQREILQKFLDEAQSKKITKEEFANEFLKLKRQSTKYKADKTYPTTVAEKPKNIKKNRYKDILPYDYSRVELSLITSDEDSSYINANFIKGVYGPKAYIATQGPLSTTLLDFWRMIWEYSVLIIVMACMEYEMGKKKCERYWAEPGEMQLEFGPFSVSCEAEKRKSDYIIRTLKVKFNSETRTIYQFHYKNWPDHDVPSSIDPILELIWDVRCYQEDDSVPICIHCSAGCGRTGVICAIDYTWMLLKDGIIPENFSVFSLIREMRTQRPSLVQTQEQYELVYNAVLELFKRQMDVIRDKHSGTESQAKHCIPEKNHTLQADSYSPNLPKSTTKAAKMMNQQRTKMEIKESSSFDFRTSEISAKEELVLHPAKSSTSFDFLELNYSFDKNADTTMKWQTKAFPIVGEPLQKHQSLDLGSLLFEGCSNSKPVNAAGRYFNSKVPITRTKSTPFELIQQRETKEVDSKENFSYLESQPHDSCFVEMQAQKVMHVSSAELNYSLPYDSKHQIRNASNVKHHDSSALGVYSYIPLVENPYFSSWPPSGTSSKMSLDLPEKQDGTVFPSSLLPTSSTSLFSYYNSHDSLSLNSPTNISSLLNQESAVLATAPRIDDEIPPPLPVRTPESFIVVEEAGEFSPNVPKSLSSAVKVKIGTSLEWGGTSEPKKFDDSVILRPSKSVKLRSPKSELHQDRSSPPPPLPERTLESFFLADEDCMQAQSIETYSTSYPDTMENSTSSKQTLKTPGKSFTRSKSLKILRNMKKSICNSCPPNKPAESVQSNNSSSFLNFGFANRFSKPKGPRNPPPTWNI
For `Cc1c(Cl)cccc1NC(=S)N=Nc1c(O)n(CN2CCOCC2)c2ccccc12`, the inhibition was -0.8%.

With `Fc1ccc(-c2csc(=S)[nH]2)cc1`, the inhibition is -2%.

For the compound `COc1cc2c(cc1OC)C(C(=O)N1CCCCC1)C(c1ccccc1F)N(C)C2=O` (stereo not drawn), the inhibition is 64.6% (active).

Turning to `CC(c1ccccc1)n1c(N2CCN(C)CC2)nc2c1c(=O)[nH]c(=O)n2C` (stereo not drawn), the inhibition is -0.2%.

On to `COc1cc(SC#N)ccc1N=Cc1c(C)[nH]n(-c2ccc(C)cc2C)c1=O`, for which the inhibition was -3.1%.

In the case of `CCCCC(CC)C(=O)NCc1ccc(F)cc1` (stereo not drawn), the inhibition is -9.2%.

Turning to `CCN(CCO)Cc1csc2ccc(Cl)cc12`, the inhibition was -3.3%.

Regarding `CCN(CCCNC(=O)COc1cc(=O)n(CC)c2ccccc12)Cc1ccccc1`, the inhibition was 6.1%.

As for `O=C(CCN1C(=O)c2ccccc2S1(=O)=O)Nc1ccccc1O`, the inhibition was -0.2%.

`OCCOCCn1c(-c2ccccc2)nc(=S)c2c1CCCC2`: the inhibition is -2.3%.

For `COc1ccccc1CNC(=O)CCC(=O)N1CCOc2ccc(C)cc21`, the inhibition is -4.7%.

Regarding `O=C(NCc1ccccc1)c1cncc(Br)c1`, the inhibition was 67.8% (active).

`CC(=O)/C=C(\C)NCCNc1c(F)c(F)c(CO)c(F)c1F`: the inhibition was -3.3%.

For `COc1cccc(NS(=O)(=O)c2ccc3c(c2)C2C=CCC2C(c2ccc(C(=O)O)cc2)N3)c1` (stereo not drawn), the inhibition was 16.1%.

Turning to `CC1=NN(C(=O)c2ccc(Cn3cc([N+](=O)[O-])cn3)cc2)C(O)(C(F)(F)F)C1` (stereo not drawn), the inhibition is -3.4%.

Take `Cc1noc(C)c1COC(=O)c1ccc(S(=O)(=O)N2CCCCC2)cc1`: the inhibition was -3.8%.

`N#CC(C(=O)NC1CCCCC1)=C1CCCCC1`: the inhibition was 62.7% (active).

On to `Cc1nc2ccccc2cc1C(=O)NCc1ccco1`, for which the inhibition was 1.1%.

As for `CCOc1ccc(C2C(C#N)=C(N)Oc3cc(C)n(CCN4CCOCC4)c(=O)c32)cc1OCC` (stereo not drawn), the inhibition was 61.4% (active).

Turning to `CCCCC(C(=O)OCC)C(N)Cc1ccc(F)cc1` (stereo not drawn), the inhibition was 89.5% (active).

For `CCOc1c(O)ccc(C2NC(=O)N(C)C(C)=C2C(=O)OC)c1[N+](=O)[O-]` (stereo not drawn), the inhibition is 4%.

Consider `COc1cccc(N(C(=O)c2snc(C(N)=O)c2N)C(C(=O)NCC2CCCO2)c2cccs2)c1` (stereo not drawn), for which the inhibition was -2%.

On to `CCc1ccc(OCc2nnc(SCC(=O)NC3CCCCC3)o2)cc1`, for which the inhibition was -6.8%.

With `CSc1nc(-c2ccc(Cl)cc2)nn1C(=O)c1ccco1`, the inhibition was 77.2% (active).

For `CC(=O)CCS(=O)(=O)c1ccc(NC(C)=O)cc1`, the inhibition is -5.5%.

For the compound `CS(=O)(=O)N(CC(=O)N1CCN(c2cccc(Cl)c2)CC1)c1cccc(F)c1`, the inhibition was 4.5%.

On to `CCOC(=O)C1CCN(C(=O)Nc2ccc3nc(-c4ccco4)c(-c4ccco4)nc3c2)CC1`, for which the inhibition was 53.4% (active).

Regarding `CC1=NN(C(=O)Cn2ccc([N+](=O)[O-])n2)C(O)(C(F)(F)F)C1` (stereo not drawn), the inhibition is -3.6%.

Turning to `CC(=O)c1ccc(-n2c(CCC(=O)O)ccc2-c2ccc(C)cc2)cc1`, the inhibition is -5.2%.

On to `CC1(C)Nc2ccccc2C(=O)N1c1ccccc1`, for which the inhibition was -11.8%.

Regarding `O=C(NC1CCSc2ccccc21)c1ccc(C(F)(F)F)cc1` (stereo not drawn), the inhibition is -7.3%.

For the compound `O=C(O)CCCNc1cc(N2CCC3(CC2)OCCO3)c2noc3c2c1C(=O)c1ccccc1-3`, the inhibition was 75.6% (active).

For the compound `COc1ccc(NC(=O)CN2C(=O)/C(=C3\SC(=S)N(C4CCS(=O)(=O)C4)C3=O)c3ccccc32)cc1` (stereo not drawn), the inhibition was -5.2%.

As for `CN1CCN(c2ccccc2NC(=O)Cc2ccc(Cl)cc2)CC1`, the inhibition is -9.1%.

In the case of `COc1cccc(C(=O)Nc2cccc(-c3ccc4nncn4n3)c2)c1OC`, the inhibition is -0.4%.

With `CC1CCCC(NC(=O)COC(=O)CCc2ccccc2)C1C` (stereo not drawn), the inhibition is -5.4%.

With `COc1cc(/C=N/NC(=O)c2cc(-c3ccccc3)nc3ccccc23)ccc1O`, the inhibition is -1.5%.

On to `Cc1occc1C(=O)NNS(=O)(=O)c1ccc(Cl)cc1`, for which the inhibition was 71.2% (active).

Regarding `COc1ccc(-c2nnn(CC(=O)N(CCCO)C(C(=O)NC3CCCC3)c3ccncc3)n2)cc1` (stereo not drawn), the inhibition was -4.7%.

As to `CCCOc1ccc(CN2CCOCC2)cc1OC`, the inhibition was -8%.

On to `CCOC(=O)c1ccc2c(c1)C1C=CCC1C(C(=O)O)N2` (stereo not drawn), for which the inhibition was 19.2%.

As for `CSc1nc(-c2ccccc2)nn1C(=O)c1ccco1`, the inhibition was -3%.

As to `CCCc1nc2c(=O)n(C)c(=O)nc-2n(C)n1`, the inhibition was 79% (active).

For the compound `COc1ccc(/C=N\NC(=O)COc2ccccc2)c(C(=O)O)c1OC`, the inhibition is 2.3%.

In the case of `COc1ccc([N+](=O)[O-])cc1NC(=S)NC(NC(=O)C(c1ccccc1)c1ccccc1)C(Cl)(Cl)Cl` (stereo not drawn), the inhibition was 8%.

As for `CCc1cc(-c2n[nH]c(=S)n2CC(C)C)cs1`, the inhibition is 5.1%.

As for `O=C(c1ccncc1)N1CCN(C(=O)c2ccncc2)CC1`, the inhibition is 67% (active).

In the case of `CCOc1ccc(Nc2nc(N)c([N+](=O)[O-])c(N3CCN(CC)CC3)n2)cc1`, the inhibition was -3.7%.

Take `O=C(COC(=O)c1cc(-c2cccs2)nn1-c1ccccc1)Nc1ccc(F)c([N+](=O)[O-])c1`: the inhibition was -7.7%.

In the case of `COc1cccc(-c2onc3ccc(C(=O)/C=C/N(C)C)cc23)c1`, the inhibition is 2.8%.

Consider `COCCN(C(=O)c1csnn1)C(C(=O)NC1CCCCC1)c1ccc(C)cc1` (stereo not drawn), for which the inhibition was -9.2%.

In the case of `COC(=O)N/N=C(\C)c1ccc2ccccc2c1OC(F)F`, the inhibition is 68% (active).

As for `Cc1cc(C)cc(OCC(=O)N/N=C/c2ccncc2)c1`, the inhibition was -10.7%.

On to `Cn1nc(-c2ccccn2)nc2c(=O)n(C)c(=O)nc1-2`, for which the inhibition was 73.5% (active).

Take `c1ccn(-c2ccc(-c3ccn[nH]3)cc2)c1`: the inhibition is -5.9%.

With `Cc1ccc(C(=O)c2no[n+]([O-])c2C(=O)c2ccc(C)cc2)cc1`, the inhibition is -5.8%.

Take `Nc1ccc(N2CCN(CCCCN3C(=O)C4CCCN4C3=O)CC2)cc1` (stereo not drawn): the inhibition is -25%.

For `CC1Sc2ccc(S(=O)(=O)CCC(=O)NC3CCCC(C)C3C)cc2NC1=O` (stereo not drawn), the inhibition was -6.7%.

On to `CCN(CC)CCNC(=O)Cc1nn(CC)c(=O)c2ccccc12`, for which the inhibition is -9.1%.

As for `CN1CCN(S(=O)(=O)c2ccc3ccccc3c2)CC1`, the inhibition was -4.3%.

With `CC(=Nc1ccccc1)c1sc2ccccc2c1O`, the inhibition was 2%.

As to `CSCC[C@H](NC(=O)Nc1cccc(C(F)(F)F)c1)C(=O)O`, the inhibition is 61.2% (active).

Regarding `CCn1c(N)nc2c1c(=O)n(C)c(=O)n2C`, the inhibition is 0.4%.

In the case of `C/C(=N\NC(=O)c1c(-c2ccccc2Cl)noc1C)c1cccc(NC(=O)C(C)C)c1`, the inhibition was 77.1% (active).

Turning to `COc1ccc(OC(C)C(=O)N2CCOCC2)cc1` (stereo not drawn), the inhibition was -9.8%.

Regarding `Cc1ccc(S(=O)(=O)NC(=O)Nc2nnc(C3CC3)s2)cc1`, the inhibition is -9.1%.

Regarding `COc1ccc(N2CCN(C(=O)c3ccc(COc4ccc5c(C)cc(=O)oc5c4)cc3)CC2)cc1`, the inhibition was 2.8%.

Consider `O=C(NCCCN1CCCC1=O)c1csc2ccccc12`, for which the inhibition was -6.7%.

As to `C=CCOc1ccc2cccc(/C=N/NC(=O)c3cc4cc([N+](=O)[O-])ccc4s3)c2c1`, the inhibition was -4.5%.

Consider `COc1cccc(/C=N/NC(=O)c2ccc([N+](=O)[O-])cc2Cl)c1O`, for which the inhibition is 9%.

As to `CCCNC(=O)c1ccccc1N1CCN(CCCCN2C(=O)C3CCCCN3C2=O)CC1` (stereo not drawn), the inhibition is -16.7%.

`COc1cc(/C=C(\C#N)C(=O)Nc2cccc(C(=O)O)c2)ccc1OCc1ccc(C)cc1`: the inhibition is -1.7%.

With `COC(=O)CSCC(=O)Nc1nnc(-c2cccc(C)c2)s1`, the inhibition was 5%.

Consider `COc1ccc(CNC(=O)c2cc(-c3ccccc3O)n[nH]2)cc1`, for which the inhibition was 53.5% (active).

In the case of `CC1=NNC(=O)C1CCC(=O)N/N=C(\C)c1ccccc1` (stereo not drawn), the inhibition is -4.6%.

On to `O=C(O)C1CCC(N2C(=O)C3CCCCC3C2=O)CC1` (stereo not drawn), for which the inhibition is -12.2%.

For the compound `COc1ccc(S(=O)(=O)Nc2nccs2)cc1OC`, the inhibition is -10.2%.

With `Cc1ccc(-n2cc(CN3CCN(C(=O)c4ncn[nH]4)CC3)c(-c3ccc(F)cc3)n2)cc1`, the inhibition was -3.9%.

In the case of `CCC1CCCCN1CCCNC(=O)c1ccc(CS(=O)(=O)c2ccccc2C)o1` (stereo not drawn), the inhibition is -13.2%.

Consider `CCOC(=O)c1ccc(NC(=S)Nc2ccccc2)cc1`, for which the inhibition was -5.5%.

Consider `O=C(COc1ccc(/C=N/NC(=O)c2ccc(O)cc2)cc1)Nc1cccc([N+](=O)[O-])c1`, for which the inhibition is 56.7% (active).

As to `C=CCc1ccc(OC)c(OC)c1`, the inhibition was -8.6%.

Regarding `COc1ccc(NC(=O)CC2C(=O)N(Cc3ccccc3)C(=S)N2CCN2CCOCC2)cc1` (stereo not drawn), the inhibition is -3.6%.

As to `COc1ccc(C(=O)Nc2nc(N3C(=O)c4ccccc4C3=O)n(-c3ccccc3)n2)cc1`, the inhibition was -1.2%.

`O=C(CN1C(=O)c2ccccc2C1=O)N1CCN=C1c1ccccc1`: the inhibition is -8.9%.

For the compound `CCC(=O)Nc1ccc(/C(C)=N/NC(=O)c2c(-c3ccccc3Cl)noc2C)cc1`, the inhibition was -2.5%.

With `NC(=O)C(c1cccc(Cl)c1)c1ncc(C(F)(F)F)cc1Cl` (stereo not drawn), the inhibition is -10.5%.

As for `O=C(c1cc2cc(F)ccc2[nH]1)N1CCN(C(=O)c2ccco2)CC1`, the inhibition is 95.1% (active).

As for `Cc1cc(Cl)ccc1OCc1n[nH]c(=S)n1C1CCCCC1`, the inhibition was 4%.

Turning to `Cc1ccc(CNC(=O)c2cncc(Br)c2)cc1`, the inhibition is -2.9%.

For the compound `COc1ccc2[nH]c(C)c(CCNC(=S)Nc3cc(C)cc(C)c3)c2c1`, the inhibition is 2.4%.

Regarding `Cc1cccc(C)c1N1CCN(c2n[nH]c(N)n2)CC1`, the inhibition was -8.3%.

Regarding `Cc1cc(C)nc(NC(=O)c2cc(-c3ccc(C)s3)nc3ccccc23)c1`, the inhibition is 79.7% (active).
